# TDP1 cell noCPT – qHTS for Inhibitors of human tyrosyl-DNA phosphodiesterase 1 (TDP1): qHTS in cells in absence of CPT; DT40 Tdp1-/- hTDP1 cells, no CPT, ATP luminescence, 48 h; Potency, µM (titrated, usually from 46.2 µM), for inactives: at the top dose activity change, negative = growth inhibition, actives largely listed as inhibitors; actives 15% (n = 420,000); AID 686978, 2013; also: potency is read from the fitted curve at half-maximal effect; nearly all actives have a fitted effect of over 55% in size
#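 Luminescent ATP content (CellTiter-Glo) served as the growth readout. Knockout chicken DT40 cells expressing human TDP1 were exposed to compounds without camptothecin for a minimum 48 hr at 37 °C.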
# 12-LOX inh – Primary qHTS assay for inhibitors of human arachidonate 12S-lipoxygenase (ALOX12): Round 2; Polyunsaturated fatty acid lipoxygenase ALOX12 (Homo sapiens), P18054; purified 12hLO, xylenol orange hydroperoxide absorbance; Potency, µM (titrated, usually from 108 µM), for inactives: top-dose activity change, negative = inhibition, hits mostly inhibitors; actives 1.1% (n = 580,000); AID 1671190, 2021; also: potency is read from the fitted curve at half-maximal effect
# Target sequence (P18054 whole entry, looked up): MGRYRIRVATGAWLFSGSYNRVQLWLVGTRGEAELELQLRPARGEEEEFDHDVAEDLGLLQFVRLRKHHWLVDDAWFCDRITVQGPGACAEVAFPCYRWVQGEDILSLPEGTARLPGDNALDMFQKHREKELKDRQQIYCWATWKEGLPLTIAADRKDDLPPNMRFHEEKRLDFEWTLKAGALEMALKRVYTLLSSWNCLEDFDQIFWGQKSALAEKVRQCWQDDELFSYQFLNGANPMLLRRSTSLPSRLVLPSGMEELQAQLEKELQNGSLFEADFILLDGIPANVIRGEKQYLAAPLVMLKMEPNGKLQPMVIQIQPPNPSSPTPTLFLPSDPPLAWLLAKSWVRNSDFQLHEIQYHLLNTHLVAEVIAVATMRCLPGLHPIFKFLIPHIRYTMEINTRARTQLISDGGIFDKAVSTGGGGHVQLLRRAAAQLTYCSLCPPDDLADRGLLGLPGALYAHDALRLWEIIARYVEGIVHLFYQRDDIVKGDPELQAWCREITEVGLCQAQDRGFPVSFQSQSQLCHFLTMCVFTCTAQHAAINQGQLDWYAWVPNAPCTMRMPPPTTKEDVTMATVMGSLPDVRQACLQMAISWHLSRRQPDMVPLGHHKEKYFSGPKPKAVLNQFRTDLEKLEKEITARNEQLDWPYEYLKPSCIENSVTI
#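 Purified human 12hLO (150 nM final) in 25 mM Hepes, 0.01% Triton X-100, pH 7.0 was preincubated 15 min at room temperature with compound. Then 40 uM arachidonic acid was added, 30 min. Hydroperoxide was read by Fe-XO absorbance ratio 573/405 nm.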
# HT1080-NT tox – qHTS for induction of synthetic lethality in tumor cells producing 2HG: qHTS for the HT-1080-NT fibrosarcoma cell line; HT-1080-NT fibrosarcoma viability, CellTiter-Glo ATP luminescence, 48 h; Potency, µM (doses to about 46.1 µM), for the others: top-dose activity, negative = less viability, usual class: cytotoxic; actives 1.6% (n = 360,000); AID 686970, 2013;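 also: NT is the 2HG producing partner of a matched IDH1 knockdown line; potency is read from the fitted curve at half-maximal effect; 0% = DMSO-treated cells and -100% = media-only wells without cells; nearly all actives have a fitted effect of over 55% in size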
#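 Toxicity toward the 2HG-producing NT line was scored as %Activity, normalised to DMSO and no-cell wells, from CellTiter-Glo luminescence after 48 hours' treatment.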
# HT1080 IDH1KD tx – qHTS for induction of synthetic lethality in tumor cells producing 2HG: qHTS for the HT-1080-IDH1KD cell line; HT-1080 IDH1 knockdown viability, ATP luminescence, 48 h; Potency, µM (series often up to 46.1 µM), for the others: top-dose activity, negative = toxicity, hits mostly cytotoxic; actives 2% (n = 360,000); AID 686971, 2013;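 also: potency is read from the fitted curve at half-maximal effect; 0% = DMSO wells and -100% = cell-free medium wells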
#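 After a 2 h attachment period, IDH1KD HT-1080 cells took pin-transferred compound for 48 h at 37 °C; ATP-based luminescence after 10 min room-temperature reagent incubation reported viability.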
# DT40 TDP1 CPT – qHTS for Inhibitors of human tyrosyl-DNA phosphodiesterase 1 (TDP1): qHTS in cells in presence of CPT; chicken DT40 Tdp1-/-;hTDP1 cells + 20 nM CPT, ATP luminescence, 48 h; Potency, µM (series often up to 46.2 µM), without a hit: top-dose activity change, negative = growth inhibition, usual class: inhibitors; AID 686979, 2013; actives 12% (n = 420,000); also: potency is read from the fitted curve at half-maximal effect; nearly all actives have a fitted effect of over 55% in size
#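 Cell growth measured by CellTiter-Glo luminescence after a minimum 48 h, 37 C compound exposure with 20 nM CPT in Tdp1-knockout DT40 cells stably expressing hTDP1, seeded 400/well; qHTS titration format.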
# IL1B secr inh – qHTS for Inhibitors of Inflammasome Signaling: IL-1-beta AlphaLISA Primary Screen; THP-1 LPS/ATP IL-1B secretion, AlphaLISA, 16 h; active compounds read low; activity change, % at 57.5 µM; actives 4.7% (n = 360,000); AID 743279, 2014; in the data active = activity change below about -50%; inconclusive = mostly about -30% to -49%
#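 THP-1 cells pretreated 1 hr with compounds (up to 57.5 uM final), then stimulated with LPS (250 ng/mL final) plus ATP (1.25 mM final); secreted IL-1B measured by AlphaLISA after 16 hr, decreased signal indicating inhibition.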
# Starred values were filed as active, the others as inactive; ? = inconclusive; / = no result given; [ ] = dose if it differs, or a comment. The sample as a whole holds a higher share of hits than the screen did. Unless noted, calls follow the shape of the dose curve; as a rule, active = well fitted curve in the direction sought with a large enough effect; inconclusive = small, poorly fitted or top-dose-only effect, or another doubt; inactive = no such curve, though single readings can be large; an effect the other way counts as inactive or inconclusive. Unless noted, % is scaled to controls: 0 for no effect and ±100 for the full control effect.
SMILES,TDP1 cell noCPT,12-LOX inh,HT1080-NT tox,HT1080 IDH1KD tx,DT40 TDP1 CPT,IL1B secr inh
COC(=O)c1[nH]c2ccc(C)cc2c1NC(=O)CN1CCN(c2ccccc2)CC1,23µM*,-7%,-27%,-23%,16µM*,-23
Cc1nnc(NC(=O)CSc2nc(C(C)C)nc3ccccc23)s1,7.1µM*,-13%,-2%,19%,6.5µM*,8
CCOc1cc(-c2sc(Nc3cc(C)ccc3OC)n[n+]2-c2ccccc2)ccc1OC,16µM*,?,-6%,-9%,15µM*,3
COc1ccc(Cl)cc1N1C(=O)CN(Cc2cc(OC)c(OC)c(OC)c2)C1=S,8.2µM*,?,-2%,7%,15µM*,-1
COc1cc(/C=C2\SC(c3ccccc3)=NC2=O)cc(Cl)c1O,?,8.9µM*,3%,15%,21µM*,35
Cc1ccc(-n2nc3c(=O)n(C(C)C(=O)NCCCc4ccccc4)nc(C)c3c2C)cc1 (centres undefined),9.2µM*,-20%,-3%,-20%,16µM*,-9
COc1ccc(C(C(=O)NCc2ccccc2)N(C(=O)Cn2nnc3ccccc32)c2ccc(F)cc2)cc1 (centres undefined),15µM*,-22%,/,/,?,/
Cc1ccc(NC(=O)CN(C)C(=O)COc2ccc(C(=O)c3ccc(F)cc3)cc2)cc1,21µM*,-18%,-6%,-9%,-29%,-23
CCOc1ccc(CCNC(=O)C2CCN(C(=O)c3cc4sccc4n3CC)CC2)cc1OCC,18µM*,-9%,/,/,16µM*,/
O=C(C1CCN(C(=O)N2CC3CC(C2)[C@H]2CCCC(=O)N2C3)CC1)N1CCCCCC1 (some centres undefined),/,15%,/,/,/,/
Cc1ccc(-c2cc(-c3ccccc3O)nc(N/N=C/c3cccnc3)n2)cc1,12µM*,16%,?,-3%,16µM*,6
N#Cc1nc(COc2ccccc2)oc1NCc1cccnc1,/,5%,/,/,/,/
CCN(Cc1ccccc1)S(=O)(=O)c1cc(C(=O)Nc2cc(Cl)cc(Cl)c2)ccc1F,6.5µM*,-29%,/,/,6.5µM*,/
Cn1cc(S(=O)(=O)N2CCc3ccccc32)cc1C(=O)Nc1ccc(Cl)cc1,26µM*,38%,-25%,-14%,26µM*,-7
CCCCc1ccc(-c2cc(C(=O)NC3CCCC3)c3cc(Br)ccc3n2)cc1,/,11%,/,/,/,/
CCCCN(CCCC)CCCN1CC(=O)N2[C@@H](Cc3c([nH]c4ccccc34)C2(C)C)C1=O,-15%,3%,5%,2%,?,-74*
Cc1cc(N2CCC3(CC2)CC(c2ccccc2)C(=O)N(C2CC2)C3)nc(N)n1 (centres undefined),/,32%,/,/,/,/
O=C(NCCOc1ccccc1F)c1cccc(S(=O)(=O)N2CCN(c3ccccc3)CC2)c1,26µM*,1%,-3%,-2%,?,-28
COc1ccc([N+](=O)[O-])cc1Nc1c2ccccc2nc2ccccc12,2.6µM*,-86%,5.2µM*,5.2µM*,2.6µM*,-29
Cn1c(SCc2cc(Cl)c3c(c2)OCCO3)nnc1-c1cccnc1,/,3%,/,/,/,/
CCOc1ccccc1N1CCN(C(=O)[C@H]2CCC[C@H]2NC(=O)c2cnc(C)cn2)CC1,/,8%,/,/,/,/
CCOc1ccc2[nH]cc(S(=O)(=O)c3ccc(C)cc3)c(=O)c2c1,?,17%,5%,0%,?,4
COc1ccc(-n2c(-c3ccccc3)nnc2-c2ccc(Cl)cc2)cc1,?,0%,-1%,-5%,-12%,0
Cc1nc(NCc2ccccc2)sc1C(=O)NC1CCCC1,/,3%,/,/,/,/
Cc1ccc(S(=O)(=O)N2CCC(=O)N(CCOCc3cccc(C)c3)CC2)cc1,?,-3%,4%,-3%,10µM*,-9
SMILES,TDP1 cell noCPT,12-LOX inh,HT1080-NT tox,HT1080 IDH1KD tx,DT40 TDP1 CPT,IL1B secr inh
COc1ccc(NC(=O)C2CCCN(C(=O)NC3CCCCC3)C2)cc1OC (centres undefined),-4%,-15%,1%,10%,-3%,-15
CN1CCc2c(C#N)c(NCc3ccccn3)n3cnnc3c2C1,/,-24%,/,/,/,/
O=C(NNC(=O)c1cccnc1SCc1cccc([N+](=O)[O-])c1)c1cccnc1,?,10%,-3%,-11%,0%,25
Cc1nc2ccc(C(=O)N3CCC(OCc4cccnc4)CC3)cc2nc1C,/,35%,/,/,/,/
Cc1ccc(C2C3=C(COC3=O)Nc3n[nH]c(C)c32)cc1 (centres undefined),/,9%,/,/,/,/
CC1CCCN(S(=O)(=O)c2ccc(NC(=O)CN3CCN(C)CC3)cc2)C1 (centres undefined),-3%,?,9%,8%,?,4
NC(=O)c1cn(CC(=O)NCCc2cccc3ccccc23)c2ccccc12,/,5%,/,/,/,/
CCc1ccc2[nH]cc(C(=O)OCCOC)c(=O)c2c1,23µM*,4%,7%,13%,?,8
CCCCN(CC(O)COc1cccc(C)c1)CC(O)COc1cccc(C)c1 (centres undefined),23µM*,?,21µM*,18µM*,?,-100*
Cc1cccc(C)c1NC(=O)CSCc1cnn(-c2ccccc2)c1-n1cccc1,10µM*,?,/,/,10µM*,/
CCc1ccc(N(CC(=O)NC)S(C)(=O)=O)cc1,-2%,47%,22%,15%,-7%,7
COc1ccccc1N1CCN(C(=O)c2onc(C)c2Cl)CC1,?,50%,?,?,?,78
CC(=O)Oc1c(-c2ccc(NC(=O)c3cccs3)cc2)c(-c2cccc(F)c2)nn1-c1ccccc1,/,4%,/,/,/,/
